Assay results from PubChem BioAssay AID1508600 (Functional Genomics Laboratory (NCATS/FGL), 2020).
The campaign covered roughly 53,000 sequences. About 3,700 (7%) were called active.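 Rule for the calls: active = gene knockdowns whose robust z-score for IL-1 alpha signal is at least 2 or at most -2, so actives lie on both sides; inactive = the rest.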 Only a selection was taken, and actives are over-represented in it overall.

Test: Components of the Cytosolic LPS Sensing Pathway: Gene Identification via Genome-wide siRNA Screen;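 note: robust z of the log signal after scaling to non-targeting control siRNA wells of the plate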
Settings: RAW264.7 macrophages, IL-1a HTRF, actives lie on both sides, screened at 100 nM (by protocol), cells primed 5 h with Pam3CSK4 first
In short: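 Using IL-1a HTRF as read-out, the screen measured release from RAW264.7 cells after 48h siRNA knockdown (100 nM), 5 h Pam3CSK4 priming and 24 h cytosolic LipidA. Values were expressed relative to negative-control wells as robust z-scores.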

z-score, inactive:
CCGCAAAGUGAGCAAGGUGTT against Id1 -0.63
CAGCGGCCGCGCUUCACCGTT against 4930404N11Rik 0.92
GGAUCAAUGAAAAUGAGAATT against Fzr1 -0.0554
GGAGAUUGAAGAGCUCCGATT against Cabp1 -0.0021
GCCCAUUCUAAACAAAUAATT against Ptcd1 -0.825
GGAAAGAAGAAACAUUCCUTT against Socs5 0.495
CGUAUCUUAUAUCAGGAAATT against Trem1 0.513
CCAUAUGGCUUGUGGCAGATT against Scn1b -0.245
GGCCGUUUUUUGGCAUCGUTT against Acss1 -1.71
GGGUGAAAUCUAUCUCCAUTT against Agfg1 -1.85
GCUACGUAAACGGAAGGCUTT against Abraxas1 0.272
GGAAGAGGGCAAAAAUGGCTT against Sgms2 -0.441
GGGCUUCAAACCCACAGAATT against Nova2 -1.19
CCUGGACACGAUUUCAGAGTT against Rbm6 1.18
GUCAGUAUGGAGCGAUGGGTT against Zmiz2 0.695
GGCCUUGAAGCAGAAGUCUTT against Gfra1 -1.21
GGUGAAUGCAAGAUCACCUTT against Myl1 0.343
GGGCCAGCAAGGAAAGAAUTT against Pitx2 -1.37
GCUCUUACAUAGAACUUUGTT against Tpbg -0.218
GGGAAAAAUGGACUAGCAUTT against Ahctf1 0.888
GGUUUUUAAGGGAAGGCCCTT against Ntmt1 0.284
CCAAAGAGAUAUCCCUCCCTT against Olfr1350 -0.283
CCAGAUCAUCGUGCAGAAUTT against E4f1 0.557
GGUCAUUCACAAGUCCUUUTT against Serpinb6b 0.863
GGGUGGUGUUCCAUGACAGTT against Ubp1 -1.82
GGCCCAUCACUUACUAAAGTT against Exoc3l 0.224
CCUCAUUGGUUUGACCCAGTT against Hsd17b6 0.172
GGAAAGCUUGAAUGUUGAGTT against Mup3 1.44
GCGAAAAAGAUCGUCCUUGTT against Polr3a -0.444
GCCUAUCGAAAAGUCUUGGTT against Adcyap1 0.875
GCUACUCUUUGUCUCAUGUTT against Hexb -0.826
GCUUGAUUAUUGUGUGUCCTT against Olfr786 -1.53
CCUCGAGUUCGGAAACAGATT against Chd8 -1.06
GGAAUAUGUGCAGAAGCUGTT against Fgd2 -1.2
GCGGAUUAACCUCUGUGGCTT against Igfl3 0.244
GGCACAAUUGAGGAGCGUATT against Ino80 -1.27
GGAGAAAGUCAUCUUUGAUTT against Cdk5rap2 -0.41
GCCACUAUUGAAGCUUGCCTT against Olfr1209 1.32
GGACUGAGAGGGAUGGUAATT against A530016L24Rik 0.293
GGACAAGAGGAGCUUUUGCTT against Id3 -0.446
GGACGAUGGUUCCUGAAAATT against Snap91 -1.39
GGCUCACUCAUUUGUCAGATT against Soat1 0.0924
GGCUUUGUUAGUCUAUGACTT against Dzip1l -0.552

z-score, active:
GGAGUACAUGACCACAGAUTT against Lncpint -2.06
CGCCCAUGUACAGAUUUGUTT against Olfr429 -2.33
GGGACAGUGGACCAUUAUGTT against Rnf8 -2.41
GAAGCAGAACUUGAGCAAGTT against Phgdh 2.07
GGACGAUUCUUUUCUCCAGTT against Surf1 -2.07
GGAACCAAGGAUGUGAAAGTT against Rab13 -2.17
GGAAAUCAUCUAUUCGGACTT against Klrc1 2.62
GCUACUGCAGUAUACAUUGTT against Olfr869 2.21
GCGUAAGGAAUUGUCUAACTT against Hoxd12 4.05
GGUGUGGAACGACAAACAGTT against Pla2g4f -2.8
CCAUGACACUCAUUCCCAGTT against Tbc1d7 -2.64
